# Among all 2,200 compounds or so, about 1,500 (68%) were called active. So high a share suggests a set chosen from earlier hits. Not all results are given here. A number with no mark means an inactive call. Cut-off read from the data, not from the text of the source: active = inhibition above about 23%; inactive = the rest.
# Target: Perilipin-5 (Homo sapiens) + 1-acylglycerol-3-phosphate O-acyltransferase ABHD5 (Homo sapiens) (UniProt Q00G26+Q8WTS1)
# Assay: blockers of ABHD5 binding to perilipin-5 – biochemical, luminescence, confirmation (AID 651612);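 note: 0% = DMSO vehicle wells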
# Conditions: biochemical ABHD5-PLIN5 interaction, at 4 µM, stronger effect = higher value
# Chain of Perilipin-5 (Homo sapiens) + 1-acylglycerol-3-phosphate O-acyltransferase ABHD5 (Homo sapiens) (Q00G26 whole entry, looked up): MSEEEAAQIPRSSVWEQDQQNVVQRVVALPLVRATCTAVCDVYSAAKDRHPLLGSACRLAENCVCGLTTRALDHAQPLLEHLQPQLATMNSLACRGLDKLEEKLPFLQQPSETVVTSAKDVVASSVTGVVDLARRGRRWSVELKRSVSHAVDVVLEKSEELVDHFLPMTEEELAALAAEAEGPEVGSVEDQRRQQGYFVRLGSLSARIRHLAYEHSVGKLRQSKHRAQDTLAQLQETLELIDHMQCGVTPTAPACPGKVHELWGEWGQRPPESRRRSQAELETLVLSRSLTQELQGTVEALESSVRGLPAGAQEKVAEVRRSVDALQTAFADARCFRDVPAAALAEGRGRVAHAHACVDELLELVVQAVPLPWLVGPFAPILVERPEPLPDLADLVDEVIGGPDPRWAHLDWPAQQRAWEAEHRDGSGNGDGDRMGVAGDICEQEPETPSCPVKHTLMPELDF
# Chain of Perilipin-5 (Homo sapiens) + 1-acylglycerol-3-phosphate O-acyltransferase ABHD5 (Homo sapiens) (Q8WTS1 whole entry, looked up): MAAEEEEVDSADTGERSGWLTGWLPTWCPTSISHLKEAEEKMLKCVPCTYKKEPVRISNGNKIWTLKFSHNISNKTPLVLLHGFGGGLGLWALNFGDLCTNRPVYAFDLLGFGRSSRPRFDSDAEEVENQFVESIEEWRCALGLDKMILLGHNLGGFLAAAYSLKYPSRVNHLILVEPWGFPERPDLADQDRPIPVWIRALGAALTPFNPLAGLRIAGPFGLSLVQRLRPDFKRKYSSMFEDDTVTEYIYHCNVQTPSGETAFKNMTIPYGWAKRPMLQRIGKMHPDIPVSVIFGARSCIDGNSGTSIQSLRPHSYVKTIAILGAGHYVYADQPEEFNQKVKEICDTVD
row,Structure (SMILES),inhibition
1,CN(C)CC1Oc2ccccc2OC1(O)c1ccccc1 (stereo not given),77.6% (active)
2,CCc1nnc(NS(=O)(=O)c2ccc(N=Cc3c(O)n(-c4ccccc4)c(=O)[nH]c3=O)cc2)s1,7.03%
3,CCOC(=O)[C@]12Cc3ccccc3[C@H]1N(C1CCCCC1)C(=O)c1cc(OC)ccc12,23.3% (active)
4,COc1ccc(CN2C(=O)NC(=O)/C(=C\c3ccc(OC)c(OC)c3OC)C2=O)cc1,36.5% (active)
5,Cc1cccc(N2C(=O)NC(=O)/C(=C\c3cnn(-c4ccccc4)c3)C2=O)c1,66.4% (active)
